The panel holds about 79,000 compounds, 15% with a hit somewhere; the sample as a whole holds those more often. Activity calls are given as the source filed them. No stated cut-off is given here; in the data, active means growth inhibition above about 70%; inactive means the rest.
What was measured:
[1] = NCI Yeast Anticancer Drug Screen. Data for the rad50 strain (AID 155);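 further: 0% = growth of vehicle-only cultures of the same strain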; details: S. cerevisiae rad50 strain growth inhibition, active compounds read high
In short: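 Cells are treated with compound, grown, and their growth is then scored against vehicle-only cultures of the same repair-deficient yeast strain.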

[2] = NCI Yeast Anticancer Drug Screen. Data for the mec2-1 strain (AID 157); details: S. cerevisiae mec2-1 strain, active compounds read high
In short: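 Mutant yeast (mec2-1) grown with compound; growth inhibition relative to vehicle control reported.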

[3] = NCI Yeast Anticancer Drug Screen. Data for the sgs1 mgt1 strain (AID 161);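 further: 0% = growth of cultures given vehicle only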; details: S. cerevisiae sgs1 mgt1 strain, active compounds read high
In short: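 Percent growth inhibition was derived by comparing compound-exposed mutant yeast with vehicle-exposed cultures. The strain carries alterations in DNA damage repair.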

[4] = NCI Yeast Anticancer Drug Screen. Data for the cln2 rad14 strain (AID 165);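 further: 0% = growth equal to vehicle treated cultures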; details: S. cerevisiae cln2 rad14 strain, active compounds read high
In short: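 Readout is yeast growth inhibition versus vehicle-treated controls, using a strain with cln2 and rad14 alterations exposed to compound.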

[5] = NCI Yeast Anticancer Drug Screen. Data for the bub3 strain (AID 167); details: S. cerevisiae bub3 mutant strain, active compounds read high
In short: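 Part of a panel of yeast mutants defective in DNA damage repair or cell cycle regulation. Each strain is grown with compound, and inhibition is calculated relative to solvent-treated cultures.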

[6] = NCI Yeast Anticancer Drug Screen. Data for the mlh1 rad18 strain (AID 175); details: S. cerevisiae mlh1 rad18 strain growth inhibition, active compounds read high
In short: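 Genetically defined yeast (DNA repair-deficient) exposed to compounds; growth inhibition determined relative to vehicle.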

[7] = at 5.0 µM (retest, dose inferred, filed as 0.5)
[8] = at 50.0 µM (retest, dose inferred, filed as 5.0)

Measured: growth inhibition

O=C1c2c(Br)c(Br)c(Br)c(Br)c2C(=O)N1c1nccs1
inactive: [1]; [7] -1% | [1]; [8] 51% | [2]; [7] -4% | [3]; [7] -10% | [3]; [8] 54% | [4]; [7] -20% | [4]; [8] 25% | [4]; at 50.0 µM 45.5% | [5]; [7] 11% | [5]; at 50.0 µM 69.4% | [6]; [7] 21%
active: [1]; at 50.0 µM 75.4% | [2]; [8] 72% | [2]; at 50.0 µM 70.8% | [3]; at 50.0 µM 75% | [5]; [8] 70% | [6]; [8] 72% | [6]; at 50.0 µM 72.3%

CC(C)COC(=O)c1ccc(NC(=O)CCl)cc1
active: [1]; [8] 93% | [2]; [8] 94% | [3]; [8] 95% | [4]; [8] 95% | [5]; [8] 93% | [6]; [8] 92%
inactive: [1]; [7] 0% | [1]; at 50.0 µM 62.1% | [2]; [7] -1% | [2]; at 50.0 µM 29.9% | [3]; [7] 2% | [3]; at 50.0 µM 62.3% | [4]; [7] -7% | [4]; at 50.0 µM 16.1% | [5]; [7] 0% | [5]; at 50.0 µM 10% | [6]; [7] 3% | [6]; at 50.0 µM 67.8%

S=C1NCCNC(=S)SS1
active: [1]; [8] 97% | [1]; at 50.0 µM 93% | [2]; [8] 99% | [2]; at 50.0 µM 77.6% | [3]; [8] 97% | [4]; [8] 98% | [5]; [8] 99% | [5]; at 50.0 µM 98.8% | [6]; [8] 99%
inactive: [1]; [7] 40% | [2]; [7] 8% | [3]; [7] 15% | [3]; at 50.0 µM 48.5% | [4]; [7] 7% | [4]; at 50.0 µM 20.2% | [5]; [7] 10% | [6]; [7] 14% | [6]; at 50.0 µM 44.5%

CC(=O)/C=N/Nc1ccccc1
inactive: [1]; [7] 15% | [1]; [8] 20% | [1]; at 50.0 µM 42.1% | [2]; [7] 3% | [2]; [8] 7% | [2]; at 50.0 µM 3.5% | [3]; [7] -9% | [3]; [8] 11% | [3]; at 50.0 µM 33% | [4]; [7] 0% | [4]; [8] -8% | [4]; at 50.0 µM -9.5% | [5]; [7] -1% | [5]; [8] 3% | [5]; at 50.0 µM 7.2% | [6]; [7] 14% | [6]; [8] 32% | [6]; at 50.0 µM 58.6%

Cc1cccc(C[N+](C)(C)CCCO)c1C
inactive: [1]; [7] 1% | [1]; [8] 1% | [1]; at 50.0 µM -6.15% | [2]; [7] 4% | [2]; [8] 0% | [2]; at 50.0 µM -24.6% | [3]; [7] 3% | [3]; [8] 1% | [3]; at 50.0 µM -0.35% | [4]; [7] 2% | [4]; [8] 1% | [4]; at 50.0 µM 46.1% | [5]; [7] 0% | [5]; [8] 1% | [5]; at 50.0 µM -1.9% | [6]; [7] 0% | [6]; [8] -3% | [6]; at 50.0 µM -4.7%

CC12CC(O)C3C(CCC4CCCCC43C)C1CC/C2=N/O (stereo not given)
active: [1]; at 50.0 µM 86.6% | [2]; at 50.0 µM 91.2% | [3]; at 50.0 µM 93.3% | [5]; at 50.0 µM 93.9% | [6]; at 50.0 µM 94.6%
inactive: [1]; [7] 47% | [1]; [8] -10% | [2]; [7] 45% | [2]; [8] 7% | [3]; [7] 27% | [3]; [8] 1% | [4]; [7] 8% | [4]; [8] -6% | [4]; at 50.0 µM 50.8% | [5]; [7] 10% | [5]; [8] -5% | [6]; [7] 52% | [6]; [8] 5%

Cc1c2ccccc2c(C)c2c1cc(F)c1ccccc12
active: [1]; [8] 88% | [1]; at 50.0 µM 96.1% | [2]; [8] 92% | [2]; at 50.0 µM 97.3% | [3]; [8] 94% | [3]; at 50.0 µM 96.4% | [4]; [8] 91% | [4]; at 50.0 µM 94.5% | [5]; [8] 90% | [5]; at 50.0 µM 94.8% | [6]; [8] 89% | [6]; at 50.0 µM 93.8%
inactive: [1]; [7] 32% | [2]; [7] 43% | [3]; [7] 46% | [4]; [7] 34% | [5]; [7] 21% | [6]; [7] 55%

CCCCCCCCCCC[N+]1(Cc2ccccc2)CC2CCN(Cc3ccccc3)CC2C1 (stereo not given)
active: [1]; [7] 97% | [1]; [8] 100% | [1]; at 50.0 µM 99.5% | [2]; [7] 73% | [2]; [8] 100% | [2]; at 50.0 µM 99.3% | [3]; [8] 99% | [3]; at 50.0 µM 99.6% | [4]; [7] 95% | [4]; [8] 99% | [4]; at 50.0 µM 99.4% | [5]; [7] 99% | [5]; [8] 99% | [5]; at 50.0 µM 99.5% | [6]; [7] 97% | [6]; [8] 99% | [6]; at 50.0 µM 99.5%
inactive: [3]; [7] 54%

CC(=O)OC1C2C3C(C=CC2[C@H]1OC(C)=O)C1C3C=CC2C1C(OC(C)=O)[C@@H]2OC(C)=O (stereo not given in full)
inactive: [1]; [7] 3% | [1]; [8] 14% | [1]; at 50.0 µM 18.4% | [2]; [7] -1% | [2]; [8] 21% | [2]; at 50.0 µM 11.8% | [3]; [7] -173% | [3]; [8] 11% | [3]; at 50.0 µM 5.2% | [4]; [7] -2% | [4]; [8] 13% | [4]; at 50.0 µM 14.3% | [5]; [7] -2% | [5]; [8] 4% | [5]; at 50.0 µM -1.9% | [6]; [7] 12% | [6]; [8] 30% | [6]; at 50.0 µM 12.9%

Clc1ccc(/C=N\Nc2ccccc2)c(Cl)c1
active: [1]; [8] 99% | [1]; at 50.0 µM 76.8% | [2]; [8] 99% | [3]; [8] 98% | [4]; [8] 86% | [5]; [8] 99% | [6]; [8] 99%
inactive: [1]; [7] 4% | [2]; [7] 1% | [2]; at 50.0 µM 44.9% | [3]; [7] -1% | [3]; at 50.0 µM 30.1% | [4]; [7] 2% | [4]; at 50.0 µM -6.9% | [5]; [7] -2% | [5]; at 50.0 µM 31.7% | [6]; [7] 1% | [6]; at 50.0 µM 66.4%
